Screening data (PubChem)
LmPK inh – inhibitors of Leishmania mexicana pyruvate kinase; Q27686; purified LmPK, Kinase-Glo ATP luminescence, 1 h; Potency, µM (titrated, usually from 57.5 µM), for inactives: at the top dose activity change, negative = inhibition, hits mostly inhibitors; hit rate 0.37% among 290,000
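Pyruvate kinase activity monitored as ATP production (luciferase luminescence). Conditions: 0.1 nM enzyme, 0.5 mM PEP, 0.1 mM ADP, 1 h, RT; normalized against uninhibited and no-enzyme wells.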
AMA1 RON2 block – disrupts binding of P. falciparum AMA1 to RON2; AID 720542; Potency, µM (doses to about 58.2 µM), without a hit: at the highest dose activity change, negative = inhibition, usual class: inhibitors; AlphaScreen AMA1-biotinylated RON2 peptide binding; hit rate 0.2% among 360,000;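 further: 0% = vehicle wells and -100% = peptide control; nearly all actives have a fitted effect of over 45% in size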
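AMA1 (3D7) with his tag at 25 nM final met compounds first, then biotinylated RON2 peptide at 25 nM; detection used donor plus acceptor beads, 10 µg/mL apiece, read by AlphaScreen after 30 min at room temperature.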
Giardia FBPA inh-1 – blocks Giardia fructose-bisphosphate aldolase activity | hit rate 0.71% among 290,000 | purified Giardia FBPA | Potency, µM (doses to about 59.6 µM), for the others: at the highest dose activity, negative = inhibition, most hits filed as inhibitors | A8B2U2; further: nearly all actives have a fitted effect of over 55% in size
Target sequence (A8B2U2 whole entry, looked up): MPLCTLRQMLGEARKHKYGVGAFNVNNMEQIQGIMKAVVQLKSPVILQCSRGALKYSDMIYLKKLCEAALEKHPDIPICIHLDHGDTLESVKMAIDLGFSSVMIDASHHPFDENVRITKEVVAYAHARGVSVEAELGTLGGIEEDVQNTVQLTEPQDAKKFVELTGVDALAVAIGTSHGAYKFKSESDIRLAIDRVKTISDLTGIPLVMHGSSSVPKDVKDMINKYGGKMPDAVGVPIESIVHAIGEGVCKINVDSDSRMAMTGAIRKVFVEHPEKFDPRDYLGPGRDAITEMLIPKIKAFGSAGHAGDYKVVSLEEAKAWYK
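40 nM FBPA preincubated 10 min at RT with compound (up to 57.5 uM final), then substrate plus GAPDH/TPI/NAD/arsenate coupling and diaphorase/resazurin added. Fluorescence read after 20 min at RT, 525/598 nm.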
AmpC detergent – blocks E. coli AmpC beta-lactamase in detergent assay; P00811; AmpC hydrolysis of nitrocefin, absorbance 480 nm, 0.01% Triton; Potency, µM (doses to about 114 µM), inactives show top-dose activity change, negative = inhibition, actives largely listed as inhibitors; hit rate 0.041% among 370,000;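 further: 0% = no-compound wells and -100% = no-enzyme wells; nearly all actives have a fitted effect of over 25% in size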
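20 mM phosphate pH 7.0 + 0.01% (detergent screen) or 0.0001% Triton X-100; 5.3 nM AmpC reagent; cpd preinc 15 min RT; nitrocefin (800 uM stock) to start; A480 q20 s × 4 min; Activity was normalised to no-enzyme and no-compound control wells.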
AmpC no deterg – blocks E. coli AmpC beta-lactamase in detergent-free assay | P00811 | AmpC nitrocefin hydrolysis, absorbance 480 nm, 0.0001% Triton | Potency, µM (top dose mostly 57.1 µM), for inactives: top-dose activity change, negative = inhibition, usual class: inhibitors | hit rate 0.52% among 330,000 | AID 485341;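 further: plate controls were no compound for no effect and no enzyme for full effect; nearly all actives have a fitted effect of over 20% in size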
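AmpC (5.3 nM in the dispensed reagent) in 20 mM phosphate pH 7.0 with 0.01% (detergent screen) or 0.0001% Triton X-100 was preincubated with compounds for 15 min at room temperature. Nitrocefin was then added from an 800 uM solution, and hydrolysis was followed at 480 nm.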
Giardia growth – inhibitors of Giardia lamblia growth | hit rate 5% among 1,500 | AID 2785 | shares compounds with Giardia FBPA inh-1 | Potency, µM (doses to about 57.5 µM), without a hit: at the top dose activity change, negative = inhibition, most hits filed as inhibitors | Giardia lamblia trophozoite growth inhibition;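 further: trophozoites exposed to compound for 48 h at 37 °C; nearly all actives have a fitted effect of over 70% in size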
Mammal cell tox – counter-screen for Giardia aldolase inhibitors: mammalian cell toxicity. shares compounds with Giardia FBPA inh-1. mammalian cell viability counter-screen, qHTS. Potency, µM (doses to about 57.5 µM), inactives show at the highest dose viability change, negative = toxicity, usual class: inhibitors. hit rate 4% among 1,500. AID 2786;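 further: Chinese hamster ovary cells used as mammalian cytotoxicity surrogate; viability measured as cellular ATP by luminescence; compound exposure lasted 48 h before reading; nearly all actives have a fitted effect of over 60% in size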
Giardia FBPA inh-2 – confirmation of Giardia fructose-bisphosphate aldolase inhibitors; shares compounds with Giardia FBPA inh-1; purified Giardia aldolase enzyme activity, qHTS; Potency, µM (series often up to 57.5 µM), for the others: top-dose activity change, negative = inhibition, most hits filed as inhibitors; hit rate 5% among 1,500; AID 2787; further: nearly all actives have a fitted effect of over 45% in size
Rabbit FBPA inh – rabbit FBP aldolase inhibition by Giardia aldolase hits; shares compounds with Giardia FBPA inh-1; Potency, µM (highest dose often 57.5 µM), for the others: top-dose activity, negative = inhibition, actives largely listed as inhibitors; Rabbit muscle FBPA enzyme inhibition, selectivity counter-screen; hit rate 4% among 1,500; further: nearly all actives have a fitted effect of over 60% in size
Target sequence (P00883 whole entry, looked up): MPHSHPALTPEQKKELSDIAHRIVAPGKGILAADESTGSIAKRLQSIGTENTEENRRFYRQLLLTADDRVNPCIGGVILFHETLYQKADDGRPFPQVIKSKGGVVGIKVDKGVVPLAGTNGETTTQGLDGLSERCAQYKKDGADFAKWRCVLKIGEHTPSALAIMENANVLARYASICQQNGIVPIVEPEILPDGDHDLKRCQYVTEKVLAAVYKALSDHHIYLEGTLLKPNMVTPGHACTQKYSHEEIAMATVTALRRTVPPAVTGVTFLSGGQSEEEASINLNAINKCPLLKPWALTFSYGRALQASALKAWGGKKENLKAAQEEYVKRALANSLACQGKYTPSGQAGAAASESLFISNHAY
GAPDH coupling – counter-screen for Giardia aldolase inhibitors: GAPDH coupling enzyme; Potency, µM (doses to about 57.5 µM), for the others: at the top dose activity change, negative = inhibition, most hits filed as inhibitors; shares compounds with Giardia FBPA inh-1; GAPDH coupling enzyme counterscreen, biochemical, qHTS; AID 2795; hit rate 6% among 1,500; further: nearly all actives have a fitted effect of over 55% in size
* hit, by the source's call; [ ] = another dose, or the depositor's remark. In the library only some 1.3% were active in any assay of this set; here they are far more common. The call rests on the fitted dose curve; in most records, active means well fitted curve in the direction sought with a large enough effect; inconclusive means small, poorly fitted or top-dose-only effect, or another doubt; inactive means no such curve, though single readings can be large; an effect the other way counts as inactive or inconclusive. Unless noted, on the % scale 0 is the no-effect control and ±100 the full control effect; potency means the concentration at half of the fitted maximal effect.

Screening Cc1cc(C)n(NC(=S)NC2CCCC2)c(=O)c1C#N returned LmPK inh 0%, AMA1 RON2 block -9%, Giardia FBPA inh-1 18µM*, AmpC detergent 10%, AmpC no deterg -12%, Giardia growth 5%, Mammal cell tox 9%, Giardia FBPA inh-2 0%, Rabbit FBPA inh 15% and GAPDH coupling 2%.
Screening CCOc1ccccc1NC(=O)c1c(NC(=O)COc2ccccc2)sc2c1CCCCC2 returned AmpC detergent 12%.
Screening CNc1n[nH]c(=S)s1 returned LmPK inh 2%, AMA1 RON2 block -3%, Giardia FBPA inh-1 18µM*, AmpC detergent 1%, AmpC no deterg -14%, Giardia growth -17%, Mammal cell tox 1%, Giardia FBPA inh-2 -1%, Rabbit FBPA inh -4% and GAPDH coupling 12%.
Screening CC1=NN(C(N)=S)C(=O)C1N=Nc1cccc(C(=O)O)c1 (configuration not stated) returned LmPK inh -2%, AMA1 RON2 block 98%, Giardia FBPA inh-1 inconclusive, AmpC detergent -3%, AmpC no deterg -18%, Giardia growth -15%[38.3 µM], Mammal cell tox -2%, Giardia FBPA inh-2 -16%, Rabbit FBPA inh -12% and GAPDH coupling -8%.
Screening Oc1ccc(/C=N/Nc2ccnc3cc(Cl)ccc23)c(O)c1O returned LmPK inh -11%, AMA1 RON2 block 23%, Giardia FBPA inh-1 14µM*, AmpC detergent -9%, AmpC no deterg -59%, Giardia growth -19%, Mammal cell tox 0%, Giardia FBPA inh-2 inconclusive, Rabbit FBPA inh inconclusive and GAPDH coupling inconclusive.
`COc1ccc(C)cc1-n1[nH]nnc1=S` gave LmPK inh 3%, AMA1 RON2 block -12%, Giardia FBPA inh-1 14µM*, AmpC detergent 0%, AmpC no deterg -34%, Giardia growth -47%, Mammal cell tox 16%, Giardia FBPA inh-2 3%, Rabbit FBPA inh 7% and GAPDH coupling 13%.
`Cc1c(N=C2C=C(Br)C(=O)C(Br)=C2)c(=O)n(-c2ccccc2)n1C` gave LmPK inh inconclusive, AMA1 RON2 block inconclusive, Giardia FBPA inh-1 14µM*, AmpC detergent 1%, AmpC no deterg -48%, Giardia growth -12%[10.4 µM], Mammal cell tox 0%, Giardia FBPA inh-2 inconclusive, Rabbit FBPA inh -27% and GAPDH coupling inconclusive.
Screening Cn1ncc(C(N)=O)c1NC(=S)NC(=O)c1ccc(Br)o1 returned LmPK inh 0%, AMA1 RON2 block 44%, Giardia FBPA inh-1 16µM*, AmpC detergent 8%, AmpC no deterg -38%, Giardia growth -7%[10.4 µM], Mammal cell tox -9%, Giardia FBPA inh-2 1%, Rabbit FBPA inh 5% and GAPDH coupling 8%.
`COCCNC(=O)CNC(c1ccccc1)c1ccccc1` gave LmPK inh -10%, Giardia FBPA inh-1 20µM*, AmpC detergent 0%, AmpC no deterg 0%, Giardia growth 11%, Mammal cell tox -9%, Giardia FBPA inh-2 1%, Rabbit FBPA inh 4% and GAPDH coupling 7%.
Screening CC1=CC(=O)NP(=O)(Oc2ccc3ccccc3c2)N1 (configuration not stated) returned LmPK inh -7%, AMA1 RON2 block 0%, Giardia FBPA inh-1 16µM*, AmpC detergent -9%, AmpC no deterg -2%, Giardia growth inconclusive, Mammal cell tox 10%, Giardia FBPA inh-2 -17%, Rabbit FBPA inh 7% and GAPDH coupling 12%.
For CCOC(=O)c1[nH]c2ccccc2c1NC(=O)CC(C)C the results were LmPK inh 4%, AMA1 RON2 block 0%, Giardia FBPA inh-1 3%, AmpC detergent 8% and AmpC no deterg -13%.
`c1ccc(C2=NNC(=NCc3ccc4c(c3)OCO4)SC2)cc1` gave LmPK inh -1%, AMA1 RON2 block 21%, Giardia FBPA inh-1 6%, AmpC detergent -10% and AmpC no deterg -48%.
`CC(=O)/C(=N\Nc1ccccc1)Sc1nncn1C` gave LmPK inh -13%, AMA1 RON2 block 19%, Giardia FBPA inh-1 3.5µM*, AmpC detergent -2%, AmpC no deterg -16%, Giardia growth 17%[10.4 µM], Mammal cell tox -1%, Giardia FBPA inh-2 3%, Rabbit FBPA inh -4% and GAPDH coupling 3%.
`Cc1cc(C)c2c(CC(=O)Nc3nnc(C(C)C)s3)coc2c1` gave AmpC detergent -3%.
For O=C(O)CSc1nnc(CSc2nc3ccccc3s2)n1-c1ccccc1 the results were LmPK inh -2%, AMA1 RON2 block -7%, Giardia FBPA inh-1 7%, AmpC detergent -1% and AmpC no deterg -13%.
`O=C1OC(c2ccccc2)/C(=C(/O)c2ccccc2)C1=O` (configuration not stated) gave LmPK inh 9%, AMA1 RON2 block 5%, Giardia FBPA inh-1 6%, AmpC detergent 1% and AmpC no deterg -17%.
For COc1ccc2c(c1O)C(=O)c1ccccc1C2=O the results were LmPK inh -7%, Giardia FBPA inh-1 4%, AmpC detergent 5% and AmpC no deterg -6%.
Screening COc1ccc(C)cc1-n1nc2ccccc2n1 returned LmPK inh 0%, AMA1 RON2 block 0%, Giardia FBPA inh-1 8%, AmpC detergent 1% and AmpC no deterg -4%.
For CC(=O)N1CCC(=NNc2nc3ccccc3[nH]2)CC1 the results were LmPK inh -4%, AMA1 RON2 block -9%, Giardia FBPA inh-1 18µM*, AmpC detergent 2%, AmpC no deterg -36%, Giardia growth inconclusive, Mammal cell tox 0%, Giardia FBPA inh-2 -10%, Rabbit FBPA inh -6% and GAPDH coupling 3%.
COc1cccc(Cn2c(C(C)n3c(C)nc4ccccc43)nc3ccccc32)c1 (configuration not stated) was read as AMA1 RON2 block -3%.
